Common to all, as to design: scale not given: direction of the effect not stated beside the values
Experiment [1] addresses Protein translocase subunit SecA (Escherichia coli (strain K12)) (UniProt P10408). The experiment in a line: Assay to Identify E. coli SecA ATPase Inhibitors. In kind it is functional. The settings on record: 30 µM.
The target in experiment [2] is T1, Ubiquitin-activating enzyme e1, putative (Leishmania donovani (strain BPK282A1)) (UniProt E9BSI1).
T1 sequence (whole entry): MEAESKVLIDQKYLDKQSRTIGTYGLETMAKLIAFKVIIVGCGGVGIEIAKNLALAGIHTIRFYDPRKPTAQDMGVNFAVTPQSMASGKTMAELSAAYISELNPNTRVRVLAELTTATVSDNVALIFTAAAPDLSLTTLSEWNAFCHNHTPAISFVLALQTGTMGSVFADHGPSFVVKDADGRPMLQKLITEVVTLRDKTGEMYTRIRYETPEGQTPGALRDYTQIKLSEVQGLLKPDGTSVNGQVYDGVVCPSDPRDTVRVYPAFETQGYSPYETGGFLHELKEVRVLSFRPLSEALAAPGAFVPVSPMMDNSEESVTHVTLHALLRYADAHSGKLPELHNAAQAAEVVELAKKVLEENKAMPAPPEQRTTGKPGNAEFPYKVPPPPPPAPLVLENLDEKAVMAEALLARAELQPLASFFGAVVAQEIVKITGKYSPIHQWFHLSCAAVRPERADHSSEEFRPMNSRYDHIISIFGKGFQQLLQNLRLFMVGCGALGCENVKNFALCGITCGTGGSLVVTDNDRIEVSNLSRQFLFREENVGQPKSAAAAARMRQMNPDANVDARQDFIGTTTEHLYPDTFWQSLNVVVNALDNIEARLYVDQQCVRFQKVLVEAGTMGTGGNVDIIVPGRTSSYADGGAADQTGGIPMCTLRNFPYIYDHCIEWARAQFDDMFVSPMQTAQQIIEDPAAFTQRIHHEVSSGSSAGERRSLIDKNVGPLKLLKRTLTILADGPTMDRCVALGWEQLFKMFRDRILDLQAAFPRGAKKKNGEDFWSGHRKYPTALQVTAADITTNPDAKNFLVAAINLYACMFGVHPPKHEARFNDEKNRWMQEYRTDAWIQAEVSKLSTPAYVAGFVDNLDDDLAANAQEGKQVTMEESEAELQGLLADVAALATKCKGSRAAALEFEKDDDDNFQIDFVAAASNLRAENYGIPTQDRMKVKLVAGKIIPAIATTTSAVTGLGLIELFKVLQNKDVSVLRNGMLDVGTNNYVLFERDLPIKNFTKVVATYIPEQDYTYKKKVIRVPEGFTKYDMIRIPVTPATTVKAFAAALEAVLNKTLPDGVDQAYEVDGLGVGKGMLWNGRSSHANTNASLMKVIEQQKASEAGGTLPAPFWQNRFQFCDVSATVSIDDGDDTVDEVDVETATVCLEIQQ
The experiment in a line: Leishmania donovani Ubiquitin Activating Enzyme (LdE1). The settings on record: 30 µM. The experiment is classed as functional.

For experiment [3], the target named is AMP-activated protein kinase, AMPK (Homo sapiens) (UniProt P54646+O43741+P54619+Q9UGJ0+Q9Y478+Q13131+Q9UGI9). The experiment in a line: AMP-dependent Kinase enzyme assay. An in vitro enzyme assay that detects ADP turnover that is directly proportional to AMPK activity. This uses naive AMPK that is activated during the assay with MK-8722. The experiment is classed as functional. The conditions noted are these: 30 µM.

Experiment [4] addresses Sialic acid-binding Ig-like lectin 9 (Homo sapiens) (UniProt Q9Y336). The experiment in a line: Hs-Siglec9 ALPHAscreen SOP 20170721. The conditions noted are these: 10 µM. A general note: Bead proximity is the source of the signal in Alpha formats.
A further experiment relates to Trypanosoma cruzi. Kind of experiment: Trypanosoma cruzi phosphomannomutase and mannose-1-phosphate guanylyltransferase assay. In kind it is functional. The conditions noted are these: 10 µM.
For experiment [5], the target named is T2, Arginase-2, mitochondrial (Homo sapiens) (UniProt P78540).
T2 sequence (whole entry): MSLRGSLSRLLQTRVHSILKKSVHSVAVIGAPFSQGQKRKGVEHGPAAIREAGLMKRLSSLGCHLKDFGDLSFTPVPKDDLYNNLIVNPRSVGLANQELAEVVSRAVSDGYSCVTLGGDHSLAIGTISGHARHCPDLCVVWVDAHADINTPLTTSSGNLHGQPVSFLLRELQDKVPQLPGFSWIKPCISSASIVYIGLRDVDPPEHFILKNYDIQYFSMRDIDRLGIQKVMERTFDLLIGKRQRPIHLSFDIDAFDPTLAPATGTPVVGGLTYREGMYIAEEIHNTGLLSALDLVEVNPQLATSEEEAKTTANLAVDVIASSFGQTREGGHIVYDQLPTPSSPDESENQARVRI
Kind of experiment: in vitro enzyme assay to detect the production of urea directly proportional to the activity of Arginase II. Also: in the data most compounds retested in dose-response had high values. In kind it is functional. The settings on record: 33.3 µM.

Experiment [6] deals with T3, Proteasome subunit beta (Trypanosoma cruzi) (UniProt O96673).
T3 sequence (whole entry): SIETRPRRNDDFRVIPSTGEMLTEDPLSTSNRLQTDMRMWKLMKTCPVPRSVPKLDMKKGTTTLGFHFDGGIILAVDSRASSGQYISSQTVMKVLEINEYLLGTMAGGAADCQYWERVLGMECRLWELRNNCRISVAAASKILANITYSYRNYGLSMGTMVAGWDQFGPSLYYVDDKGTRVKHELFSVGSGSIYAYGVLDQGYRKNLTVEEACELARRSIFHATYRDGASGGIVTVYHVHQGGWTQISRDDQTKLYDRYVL
Kind of experiment: Trypanosoma cruzi proteasome chymotrypsin-like activity (TcProtChymo) assay. Also: in the data most compounds retested in dose-response had high values. The settings on record: 9.37 µM. The experiment is classed as functional.

The species entered for a further experiment is Homo sapiens. Kind of experiment: To identify inhibition of the IFN signalling (Jak-Stat) pathway via expression of an eGFP reporter gene under the control of an IFN-stimulated response element (ISRE) containing MxA promoter. The experiment is classed as functional. The settings on record: 30 µM. For orientation: A reporter such as luciferase makes a cellular process visible.

Experiment [7] addresses T4, Tyrosyl-tRNA synthetase, putative (Trypanosoma cruzi (strain CL Brener)) (UniProt Q4DSP6).
T4 sequence (whole entry): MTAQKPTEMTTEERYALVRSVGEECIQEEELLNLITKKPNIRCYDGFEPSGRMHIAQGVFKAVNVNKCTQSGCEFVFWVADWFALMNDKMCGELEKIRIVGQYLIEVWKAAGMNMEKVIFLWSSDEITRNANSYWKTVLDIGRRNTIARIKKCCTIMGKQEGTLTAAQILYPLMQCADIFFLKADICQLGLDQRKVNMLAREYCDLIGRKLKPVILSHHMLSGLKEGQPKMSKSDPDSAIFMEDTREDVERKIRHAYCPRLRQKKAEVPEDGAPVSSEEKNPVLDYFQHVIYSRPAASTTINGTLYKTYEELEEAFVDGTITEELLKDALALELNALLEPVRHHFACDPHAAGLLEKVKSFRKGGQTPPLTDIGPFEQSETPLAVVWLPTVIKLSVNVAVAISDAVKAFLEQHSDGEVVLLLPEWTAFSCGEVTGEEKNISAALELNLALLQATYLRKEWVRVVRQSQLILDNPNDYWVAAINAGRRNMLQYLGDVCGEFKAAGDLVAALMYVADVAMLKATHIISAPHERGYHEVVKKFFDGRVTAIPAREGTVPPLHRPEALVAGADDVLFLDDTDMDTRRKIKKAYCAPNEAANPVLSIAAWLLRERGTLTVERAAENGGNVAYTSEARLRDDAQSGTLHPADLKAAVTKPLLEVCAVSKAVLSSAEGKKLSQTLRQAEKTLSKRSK
Kind of experiment: Trypanosoma cruzi tyrosyl tRNA synthetase (TcYRS) _High Tyrosine SOP. Also: in the data most compounds retested in dose-response had high values. In kind it is functional. The settings on record: 30 µM.

The target of experiment [8] is T4, Tyrosyl-tRNA synthetase, putative (Trypanosoma cruzi (strain CL Brener)). The experiment in a line: Trypanosoma cruzi tyrosyl tRNA synthetase (TcYRS) SOP. The settings on record: 30 µM. In kind it is functional.
The target in experiment [9] is Chromo domain-containing protein 1 (Saccharomyces cerevisiae (strain ATCC 204508 / S288c) (Baker's yeast)) (UniProt P32657). Kind of experiment: ScCHD-1 Enzyme Inhibition Assay. Also: in the data most compounds retested in dose-response had high values. In kind it is functional. The settings on record: 30 µM.

Structures are written as SMILES. For some of these results: Measured potencies and affinities stand elsewhere.

Chain of Chromo domain-containing protein 1 (Saccharomyces cerevisiae (strain ATCC 204508 / S288c) (Baker's yeast)) (P32657 whole entry, the tested form may be a part): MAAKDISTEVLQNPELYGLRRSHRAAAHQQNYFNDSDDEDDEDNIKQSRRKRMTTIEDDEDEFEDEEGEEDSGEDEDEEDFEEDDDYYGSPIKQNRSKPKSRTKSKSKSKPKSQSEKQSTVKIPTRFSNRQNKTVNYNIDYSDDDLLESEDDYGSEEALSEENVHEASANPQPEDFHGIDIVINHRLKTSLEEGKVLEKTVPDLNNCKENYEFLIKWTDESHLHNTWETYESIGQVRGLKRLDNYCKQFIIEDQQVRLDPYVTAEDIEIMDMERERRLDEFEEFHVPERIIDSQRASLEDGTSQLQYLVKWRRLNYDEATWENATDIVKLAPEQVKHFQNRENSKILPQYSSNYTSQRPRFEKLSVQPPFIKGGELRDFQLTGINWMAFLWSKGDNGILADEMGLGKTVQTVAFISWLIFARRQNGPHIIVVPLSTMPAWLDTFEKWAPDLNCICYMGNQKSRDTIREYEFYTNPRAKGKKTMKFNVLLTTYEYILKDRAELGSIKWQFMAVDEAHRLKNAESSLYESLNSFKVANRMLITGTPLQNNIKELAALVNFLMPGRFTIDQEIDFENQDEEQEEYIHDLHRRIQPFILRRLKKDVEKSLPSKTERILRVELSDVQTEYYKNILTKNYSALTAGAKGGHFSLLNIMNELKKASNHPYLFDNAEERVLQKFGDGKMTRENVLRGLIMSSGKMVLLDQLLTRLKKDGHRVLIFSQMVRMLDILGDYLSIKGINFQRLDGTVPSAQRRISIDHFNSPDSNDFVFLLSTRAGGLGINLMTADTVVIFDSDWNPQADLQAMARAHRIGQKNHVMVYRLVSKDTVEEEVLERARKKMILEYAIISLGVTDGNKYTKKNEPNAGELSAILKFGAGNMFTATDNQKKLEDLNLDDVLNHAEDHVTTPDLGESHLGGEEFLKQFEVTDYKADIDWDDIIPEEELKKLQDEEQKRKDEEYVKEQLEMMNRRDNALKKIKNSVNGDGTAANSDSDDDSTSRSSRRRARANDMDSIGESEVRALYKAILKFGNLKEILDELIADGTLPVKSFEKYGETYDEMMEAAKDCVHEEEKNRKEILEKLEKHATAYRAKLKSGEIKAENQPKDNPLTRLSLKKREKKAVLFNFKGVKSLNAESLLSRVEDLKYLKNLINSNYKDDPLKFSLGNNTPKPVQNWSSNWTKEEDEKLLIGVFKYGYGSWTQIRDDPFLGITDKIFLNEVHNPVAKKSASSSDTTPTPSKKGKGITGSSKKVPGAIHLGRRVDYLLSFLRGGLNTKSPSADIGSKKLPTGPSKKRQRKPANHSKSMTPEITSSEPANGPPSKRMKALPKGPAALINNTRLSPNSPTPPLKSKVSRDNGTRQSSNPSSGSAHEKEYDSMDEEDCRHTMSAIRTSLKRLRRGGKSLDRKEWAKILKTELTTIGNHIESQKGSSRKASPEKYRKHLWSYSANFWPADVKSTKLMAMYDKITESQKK
Chain of Protein translocase subunit SecA (Escherichia coli (strain K12)) (P10408 whole entry): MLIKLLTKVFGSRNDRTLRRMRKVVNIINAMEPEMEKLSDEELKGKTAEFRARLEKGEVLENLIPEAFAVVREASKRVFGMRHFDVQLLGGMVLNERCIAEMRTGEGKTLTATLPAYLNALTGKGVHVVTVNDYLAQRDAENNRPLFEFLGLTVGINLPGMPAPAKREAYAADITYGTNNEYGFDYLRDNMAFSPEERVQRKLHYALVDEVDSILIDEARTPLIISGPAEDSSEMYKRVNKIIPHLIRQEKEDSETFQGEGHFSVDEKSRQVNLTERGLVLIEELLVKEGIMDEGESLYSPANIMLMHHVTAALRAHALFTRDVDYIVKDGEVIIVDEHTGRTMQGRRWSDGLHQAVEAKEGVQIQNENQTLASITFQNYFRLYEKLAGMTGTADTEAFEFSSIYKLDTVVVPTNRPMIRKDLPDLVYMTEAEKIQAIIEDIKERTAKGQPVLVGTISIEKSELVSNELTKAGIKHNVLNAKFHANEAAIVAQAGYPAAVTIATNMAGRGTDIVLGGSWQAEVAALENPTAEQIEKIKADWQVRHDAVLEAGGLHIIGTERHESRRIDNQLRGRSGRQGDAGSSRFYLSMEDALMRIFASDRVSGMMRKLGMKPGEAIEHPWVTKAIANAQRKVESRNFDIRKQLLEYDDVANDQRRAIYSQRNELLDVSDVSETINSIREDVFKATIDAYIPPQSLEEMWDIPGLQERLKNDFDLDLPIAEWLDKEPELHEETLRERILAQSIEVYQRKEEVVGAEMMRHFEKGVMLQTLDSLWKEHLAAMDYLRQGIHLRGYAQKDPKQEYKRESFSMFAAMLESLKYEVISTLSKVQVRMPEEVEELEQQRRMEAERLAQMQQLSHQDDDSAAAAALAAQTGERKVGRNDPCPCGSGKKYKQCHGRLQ
Chain of Sialic acid-binding Ig-like lectin 9 (Homo sapiens) (Q9Y336 whole entry): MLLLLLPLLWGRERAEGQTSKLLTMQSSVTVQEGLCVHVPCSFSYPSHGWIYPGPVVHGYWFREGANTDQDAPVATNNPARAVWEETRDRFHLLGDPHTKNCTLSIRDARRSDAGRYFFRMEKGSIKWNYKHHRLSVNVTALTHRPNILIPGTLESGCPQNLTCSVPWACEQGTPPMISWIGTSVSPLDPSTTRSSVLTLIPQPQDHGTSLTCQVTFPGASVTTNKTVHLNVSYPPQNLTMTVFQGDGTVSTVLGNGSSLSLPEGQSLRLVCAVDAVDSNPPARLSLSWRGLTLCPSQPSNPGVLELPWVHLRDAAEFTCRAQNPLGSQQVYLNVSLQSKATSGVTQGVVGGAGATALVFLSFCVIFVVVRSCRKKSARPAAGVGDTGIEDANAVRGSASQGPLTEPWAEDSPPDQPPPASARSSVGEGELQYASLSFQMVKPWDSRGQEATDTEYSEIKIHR

In the case of `Cn1ccnc1CN1CCN(c2ccc(C#N)cn2)CC1`, the Percent Effect in experiment [1] was -0.525%; in [2], -67.6%; in experiment [3] it was 39.5%; in [4], 9.32%; in the experiment with Trypanosoma cruzi, 0.464%; in experiment [5], 1.29%. The Percent Effect is 6.64% in [6]; 7.75% in the experiment listed under Homo sapiens; 6.93% in experiment [7]; 15.8% in [8]; -4.02% in [9].
Turning to `CSCc1cccc(S(=O)(=O)N2CCSCC2)c1`, the Percent Effect in experiment [1] is -2.31%; in experiment [2], -1.33%; in experiment [3], 0.956%; in [4] it was 1.81%; in the experiment with Trypanosoma cruzi, -4.91%; in experiment [5], -4.05%. Further, the Percent Effect in experiment [6] was 8.87%; in the experiment filed under Homo sapiens it was 4.39%; in experiment [7] it was -16.9%; in experiment [8] it was -2.56%; in experiment [9], -9.22%.
With `CC(C)Cc1cc(NC(=O)c2ccc(=O)[nH]n2)n(C)n1`, the Percent Effect is -8.11% in experiment [1]; 18.2% in experiment [2]; -1.51% in experiment [3]; 12.1% in [4]; 3.75% in the experiment on Trypanosoma cruzi; 2.85% in [5]. Also, the Percent Effect in experiment [6] was 4.73%; in the experiment listed under Homo sapiens, 0.756%; in [7], 8.74%; in [8], 24.4%; in [9], -11.8%.
For the molecule `CCc1csc(C2CCCN(C(=O)c3ccnc(N(C)C)c3)C2)n1` (stereo not drawn), the Percent Effect is -1.95% in [1]; 13.2% in experiment [2]; 0.891% in [3]; -9.58% in experiment [4]; 4.58% with Trypanosoma cruzi; -3.55% in experiment [5]. Besides, the Percent Effect in experiment [6] is 7.77%; in the experiment listed under Homo sapiens it was 41.7%; in experiment [7] it was 4.25%; in experiment [8] it was 13%; in experiment [9] it was -4.33%.
Take `Cc1nc(CCNC(=O)NC2CCN(c3ncccn3)CC2)cs1`: the Percent Effect in experiment [1] was -1.83%; in experiment [2], 11%; in experiment [3] it was -4.69%; in [4], 4.09%; in the experiment with Trypanosoma cruzi it was 1.19%; in [5] it was -1.6%. Further, the Percent Effect in [6] came out at 16%; in the experiment filed under Homo sapiens, 22.2%; in experiment [7], 11.5%; in experiment [8] it was 21%; in [9], 0.13%.
Take `COCCn1ccc(NC(=O)Nc2cccnc2)n1`: the Percent Effect is -2.55% in experiment [1]; 0% in [2]; 3.19% in [3]; 3.76% in experiment [4]; 2.82% in the experiment on Trypanosoma cruzi; -7.1% in [5]. The Percent Effect in [6] was 15.6%; in the experiment listed under Homo sapiens, 21.2%; in experiment [7], 3.19%; in experiment [8], 7.79%; in experiment [9], -6.3%.
As for `CN(CC(=O)N1CCN(c2ccccc2F)CC1)c1cnccn1`, the Percent Effect in experiment [1] is -1.13%; in experiment [2], 16.2%; in experiment [3], -1.85%; in [4], 4.66%; in the experiment with Trypanosoma cruzi it was -0.0929%; in [5], -5.73%. For the same molecule, the Percent Effect is 6.82% in [6]; 12.1% in the experiment filed under Homo sapiens; 5.94% in experiment [7]; 15.8% in experiment [8]; -7.13% in [9].
Turning to `COc1ccccc1Oc1ncccc1CNC(=O)C(C)N1CCCC1` (stereo not drawn), the Percent Effect in experiment [1] was -3.48%; in experiment [2], 12.5%; in experiment [3] it was -6.43%; in experiment [4], 29.1%; in the experiment on Trypanosoma cruzi, 3.4%; in [5], 50.3%. Besides, the Percent Effect in [6] is 11.8%; in the experiment listed under Homo sapiens, -6.43%; in experiment [7], 4.21%; in [8] it was 12.8%; in experiment [9], -9.98%.

For the origin of these results see ChEMBL document CHEMBL3988442, “University of Dundee, Small-Polar-MMV Screening Library” (2021).
